# Laboratory results as given in PubChem BioAssay (NCATS).
# Several values for one entry are separate records, joined by “and”; a condition that tells them apart may be missing. Equal values may be shown once. Results filed as inconclusive are left out. A call without a number means that no potency is given here. A number with no mark means an inactive call. Activity calls are given as the source filed them. The call rests on the fitted dose curve; in most records, active means well fitted curve in the direction sought with a large enough effect; inconclusive means small, poorly fitted or top-dose-only effect, or another doubt; inactive means no such curve, though single readings can be large; an effect the other way counts as inactive or inconclusive.
# Legend:
# [1] = Viability qHTS for spleen associated tyrosine kinase inhibitor (SYKi) naive MV4-11 cells (AID 1963823); further: nearly all actives have a fitted effect of over 40% in size
# Outline: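 Seeding of 500 SYKi-naive MV4-11 cells per well onto pre-dispensed compounds preceded a 72 hr incubation at 37 C. Luminescent CellTiter-Glo signal, read after 10 min at room temperature, reflected viable cells.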
# [2] = Cellular viability qHTS for adrenocortical cancer (ACC) cell line SW-13 (AID 1963989); details: SW-13 ACC cells viability, CellTiter-Glo, 48 h; activity (max response): active compounds read low; further: nearly all actives have a fitted effect of over 65% in size;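 on activity (max response): cells grown in serum-free medium with ITS supplement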
# Outline: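 48 h treatment, SW-13 in ITS/DMEM serum-free; doses up to 46 uM; readout CellTiter-Glo luminescence; curve fit four-parameter logistic.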
# [3] = Cellular viability qHTS for adrenocortical cancer (ACC) cell line NCI-H295R (AID 1963990); further: nearly all actives have a fitted effect of over 60% in size
# Outline: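 Compound titrations (up to 46 uM final) are applied to NCI-H295R cultures for 48 h at 37C. Viable cell number is estimated by CellTiter-Glo signal, normalised to DMSO and doxorubicin controls.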
# Potency means the concentration at half of the fitted maximal effect.
smiles,measurement,setting,value
CC[N+](C)(CC)CCOC(=O)C1c2ccccc2Oc2ccccc21,Potency,[1],inactive
same,activity (max response),[2],-11.3%
same,Potency,[3],inactive
FC(F)(F)c1ccccc1-n1ccnc1,Potency,[1],inactive
same,activity (max response),[2],17.5%
same,Potency,[3],inactive
O=S(=O)(NCCNC/C=C/c1ccc(Br)cc1)c1cccc2cnccc12,Potency,[1],5.17 µM (active) and 4.68 µM (active)
same,Potency,[2],31.6 µM (active)
same,Potency,[3],28.2 µM (active)
COc1cccc2c1c(O)c(C(=O)N(C)c1ccc(C(F)(F)F)cc1)c(=O)n2C,Potency,[1],inactive
same,activity (max response),[2],-27.3%
same,Potency,[3],inactive
O=C(Nc1ccc2[nH]nc(-c3ccncc3)c2c1)[C@@H]1CCN(CC(=O)N2CCN(c3ccc(-c4ncccn4)cc3)CC2)C1,Potency,[1],25.9 nM (active) and 525 nM (active)
same,Potency,[2],4.47 µM (active)
same,Potency,[3],inactive
[2H]c1nc(C)nc([2H])c1-c1cc(NC[C@@H](C)c2cccc3c(C(=O)NC)ccnc23)ncn1,Potency,[1],inactive
same,activity (max response),[2],14.2%
same,Potency,[3],inactive
Cc1ccc(C(=O)C(=O)O)cc1C,Potency,[1],inactive
same,activity (max response),[2],1.9%
same,Potency,[3],inactive
C[N+](C)(C)CC[N+]1(C)Cc2c(Cl)c(Cl)c(Cl)c(Cl)c2C1,Potency,[1],inactive
same,activity (max response),[2],6.09%
same,Potency,[3],inactive
CCC(=O)NS(=O)(=O)c1ccc(-c2c(-c3ccccc3)noc2C)cc1,Potency,[1],inactive
same,activity (max response),[2],-1.9%
same,Potency,[3],inactive
CC1(C)O[C@@H]2C[C@H]3[C@@H]4CCC5=CC(=O)C=C[C@]5(C)[C@H]4[C@@H](O)C[C@]3(C)[C@]2(C(=O)CO)O1,Potency,[1],inactive
same,activity (max response),[2],-6.19%
same,Potency,[3],inactive
CCOC(=O)[C@H](CCc1ccccc1)N[C@@H](C)C(=O)N1Cc2cc(OC)c(OC)cc2C[C@H]1C(=O)O,Potency,[1],inactive
same,activity (max response),[2],2.85%
same,Potency,[3],inactive
Cc1ncc(CSSCc2cnc(C)c(O)c2CO)c(CO)c1O,Potency,[1],inactive
same,activity (max response),[2],9.04%
same,Potency,[3],inactive
Nc1ccc(S(=O)(=O)NC(=O)c2ccccc2)cc1,Potency,[1],inactive
same,activity (max response),[2],4.69%
same,Potency,[3],inactive
CC(C(O)c1ccc(O)cc1)N1CCC(Cc2ccccc2)CC1 (stereo not given),Potency,[1],inactive
same,activity (max response),[2],-9.39%
same,Potency,[3],inactive
CN(C)c1cc(NC(=O)CNC(C)(C)C)c(O)c2c1C[C@H]1C[C@H]3[C@H](N(C)C)C(=O)C(C(N)=O)=C(O)[C@]3(O)C(=O)C1=C2O,Potency,[1],inactive
same,activity (max response),[2],-8.31%
same,Potency,[3],inactive
CCCCCCCCCCCCSCCOCCO,Potency,[1],inactive
same,activity (max response),[2],-3.34%
same,Potency,[3],inactive
O=C(O)C1(C(=O)O)CCC1.[NH2-].[NH2-].[Pt+2],Potency,[1],inactive
same,activity (max response),[2],10.4%
same,Potency,[3],inactive
CC[C@@]1(O)C(=O)OCc2c1cc1n(c2=O)Cc2c-1nc1ccccc1c2/C=N/OC(C)(C)C,Potency,[1],8.4 nM (active)
same,Potency,[2],0.013 µM (active)
same,Potency,[3],inactive
C=C1[C@H](OC(=O)/C=C(\C)CC)C[C@@H](C(C)C)[C@@H]2[C@H]([C@@H](C)OC(C)=O)C(=O)C[C@@H]12,Potency,[1],14800 nM (active)
same,activity (max response),[2],6.72%
same,Potency,[3],inactive
COC(=O)CCCCC(CCSS/C(CCO)=C(\C)N(C=O)Cc1cnc(C)nc1N)SC(C)=O (stereo not given),Potency,[1],inactive
same,activity (max response),[2],8.22%
same,Potency,[3],inactive
COc1cc(-c2cn(C)c(=O)c3cnccc23)cc(OC)c1CN(C)C,Potency,[1],inactive
same,activity (max response),[2],-6.63%
same,Potency,[3],inactive
CC(C)OP(=O)(CP(=O)(OC(C)C)OC(C)C)OC(C)C,Potency,[1],inactive
same,activity (max response),[2],9.07%
same,Potency,[3],inactive
O=C1NC(=O)[C@@H](c2c[nH]c3ccccc23)[C@H]1c1cn2c3c(cccc13)CCC2,Potency,[1],833 nM (active)
same,Potency,[2],0.398 µM (active)
same,Potency,[3],0.355 µM (active)
O=C1c2cccc(O)c2C(=O)c2c(O)cccc21,Potency,[1],inactive
same,activity (max response),[2],1.51%
same,Potency,[3],inactive
O=C(CCCN1CC=C(n2c(=O)[nH]c3ccccc32)CC1)c1ccc(F)cc1,Potency,[1],inactive
same,activity (max response),[2],-10.3%
same,Potency,[3],inactive
C=C1C[C@@]2(O)O[C@@]3(C[C@H]2C(C)C)[C@@H](C)CC[C@@H]13,Potency,[1],inactive
same,activity (max response),[2],6.19%
same,Potency,[3],inactive
O=C1CN(/N=C/c2ccc([N+](=O)[O-])o2)C(=O)N1,Potency,[1],inactive
same,activity (max response),[2],-20.9%
same,Potency,[3],18.4 µM (active)
Cc1cc2c(OCC(CNC(C)(C)C)OC(=O)c3ccccc3)cccc2[nH]1 (stereo not given),Potency,[1],inactive
same,activity (max response),[2],7.67%
same,Potency,[3],inactive
COc1cccc2c1C(=O)c1c(O)c3c(c(O)c1C2=O)C[C@@](O)(C(=O)CO)C[C@@H]3O[C@H]1C[C@H](N)[C@H](O)[C@H](C)O1,Potency,[1],133 nM (active)
same,Potency,[2],2.31 µM (active) and 891 nM (active)
same,Potency,[3],23.1 µM (active) and 7.08 µM (active)
NC(=O)c1cnc2[nH]ccc2c1NC1C2CC3C[C@H]1CC(O)(C3)C2 (stereo not given in full),Potency,[1],105 nM (active)
same,Potency,[3],inactive
CC(C)=CCC[C@@](C)(O)[C@H]1CC=C(C)CC1,Potency,[1],inactive
same,activity (max response),[2],18.9%
same,Potency,[3],inactive
CN1C(N)=N[C@](C)(c2cc(NC(=O)c3ccc(F)cn3)ccc2F)CS1(=O)=O,Potency,[1],inactive
same,activity (max response),[2],-4.84%
same,Potency,[3],inactive
COc1cc(N2CCN(C)CC2)ccc1Nc1ncc2c(n1)N(C)c1ccccc1C(=O)N2C,Potency,[1],934 nM (active)
same,Potency,[3],14.1 µM (active)
O=C1Cc2cc(Cl)ccc2N1,Potency,[1],inactive
same,activity (max response),[2],11.1%
same,Potency,[3],inactive
CC[N+](CC)(CC)CCOc1ccc(/C=C/c2ccccc2)cc1,Potency,[1],inactive
same,Potency,[3],inactive
CN1CCC[C@@H]1Cc1c[nH]c2ccc(CCS(=O)(=O)c3ccccc3)cc12,Potency,[1],inactive
same,activity (max response),[2],-0.887%
same,Potency,[3],inactive
CC1(C)[C@@H](O)CC[C@]2(C)[C@H]3C(=O)C=C4[C@@H]5C[C@@](C)(C(=O)O)CC[C@]5(C)CC[C@@]4(C)[C@]3(C)CC[C@@H]12,Potency,[1],inactive
same,Potency,[3],inactive
NC(N)=Nc1nc(CSCC/C(N)=N/S(N)(=O)=O)cs1,Potency,[1],inactive
same,activity (max response),[2],9.53%
same,Potency,[3],inactive
CC1=C(/C=C/C(C)=C/C=C/C(C)=C/C=C/C=C(C)/C=C/C=C(C)/C=C/C2=C(C)CCCC2(C)C)C(C)(C)CCC1,Potency,[1],23500 nM (active)
same,activity (max response),[2],-7.78%
same,Potency,[3],inactive
CN1CCN(C(=O)[C@H]2[C@@H](C(=O)O)[C@H]3CC[C@@H]2O3)CC1,viability (% of control),[1],78.3% [at 9.25 µM]
same,activity (max response),[2],-7.83%
same,"activity change, negative = viability loss",[3],2.26% [at 9.17 µM]
CC(=O)N1CCN(c2ccc(O)cc2)CC1,Potency,[1],inactive
same,activity (max response),[2],7.26%
same,Potency,[3],inactive
CC(=O)OCC(=O)[C@@]1(O)CC[C@H]2[C@@H]3CCC4=CC(=O)C=C[C@]4(C)[C@H]3[C@@H](O)C[C@@]21C,Potency,[1],inactive
same,activity (max response),[2],1.48% and -12.4%
same,Potency,[3],inactive
CCCC(CCC)(C(=O)OCC)C(=O)OCC,Potency,[1],inactive
same,activity (max response),[2],12.5%
same,Potency,[3],inactive
COC(=O)[C@@H]1CC2=CC(=O)CC[C@]2(C)[C@@]23O[C@@H]2C[C@@]2(C)[C@@H](CC[C@@]24CCC(=O)O4)[C@H]13,Potency,[1],inactive
same,activity (max response),[2],-0.519% and -3.74%
same,Potency,[3],inactive
NS(=O)(=O)c1cc2c(cc1Cl)NC(C1CC3C=CC1C3)NS2(=O)=O (stereo not given),Potency,[1],inactive
same,activity (max response),[2],-7.72%
same,Potency,[3],inactive
CSC[C@H]1CN(Cc2c[nH]c3c(N)ncnc23)C[C@@H]1O,Potency,[1],inactive
same,activity (max response),[2],-14.7%
same,Potency,[3],inactive
CCN(CC)CCCC[C@H](NC(=O)[C@H](CC(C)C)NC(=O)[C@H](C)NC(=O)[C@H](Cc1ccccc1)NC(=O)c1ccc(C(C)(C)C)cc1)C(=O)N[C@@H](CO)C(=O)OC,Potency,[1],inactive
same,activity (max response),[2],-29.2%
same,Potency,[3],inactive
C1CCN2C[C@@H]3C[C@@H](CN4CCCC[C@@H]34)[C@H]2C1,Potency,[1],inactive
same,activity (max response),[2],-0.968%
same,Potency,[3],inactive
COC(=O)N(C)c1c(N)nc(-c2nn(Cc3ccccc3F)c3ncccc23)nc1N,Potency,[1],inactive
same,activity (max response),[2],-4.16%
same,Potency,[3],inactive
O=C(NNc1ccccc1)c1ccncc1,Potency,[1],inactive
same,Potency,[3],inactive
CCN1C(=O)CNc2ncc(-c3ccc(-c4ncn[nH]4)nc3C)nc21,Potency,[1],417 nM (active)
same,Potency,[2],8.91 µM (active)
same,Potency,[3],10 µM (active)
Cc1nnc(C(C)C)n1C1CC2CCC(C1)N2CCC(NC(=O)C1CCC(F)(F)CC1)c1ccccc1 (stereo not given),Potency,[1],inactive
same,activity (max response),[2],-4.92%
same,Potency,[3],inactive
O=C(O)c1ccc(CN2CCC(CN[C@@H]3C[C@H]3c3ccccc3)CC2)cc1,Potency,[1],inactive
same,Potency,[3],inactive
O=Cc1ccc(O)c(O)c1O,Potency,[1],inactive
same,activity (max response),[2],-7.42%
same,Potency,[3],18.4 µM (active)
O=C(O)CC(C(=O)O)n1c(O)c(C2=c3cc(Br)ccc3=NC2=O)sc1=S (stereo not given),Potency,[1],inactive
same,activity (max response),[2],-4.1%
same,Potency,[3],inactive
CN(C)C(=S)SC(=S)N(C)C,Potency,[1],1680 nM (active)
same,Potency,[2],9.2 µM (active)
same,Potency,[3],2.31 µM (active)
CC(=O)Nc1ccc(OCCOCCOc2ccc(NC(C)=O)cc2)cc1,Potency,[1],inactive
same,activity (max response),[2],-7.42%
same,Potency,[3],inactive
COc1ccc(CCN(C)CCCN2CCc3cc(OC)c(OC)cc3CC2=O)cc1OC,Potency,[1],inactive
same,activity (max response),[2],5.36%
same,Potency,[3],inactive
CN1CCN(c2ccc(-c3cccc(CN4CCOCC4)c3)cc2NC(=O)c2c[nH]c(=O)cc2C(F)(F)F)CC1,Potency,[1],inactive
same,activity (max response),[2],-3.17%
same,Potency,[3],inactive
Cc1c(-c2ccc(-c3ccccc3F)cc2)nc2ccc(F)cc2c1C(=O)O,Potency,[1],148 nM (active)
same,Potency,[3],inactive
Oc1cccc2[nH]ccc12,Potency,[1],5310 nM (active)
same,activity (max response),[2],11.5%
same,Potency,[3],inactive
CC(CCc1ccc2c(c1)OCO2)NN (stereo not given),Potency,[1],inactive
same,activity (max response),[2],9.04%
same,Potency,[3],inactive
CN(C)CCCN1c2ccccc2Sc2ccc(Cl)cc21,Potency,[1],10600 nM (active)
same,Potency,[2],14.6 µM (active)
same,Potency,[3],18.4 µM (active)
Cc1ccc(/C=N/n2c(-c3ccccc3)csc2=S)cc1,Potency,[1],inactive
same,activity (max response),[2],8.75%
same,Potency,[3],inactive
